Holding throughout (details): mRNA level, 48 h; actives raise or lower the signal
Read-out in assay [1]: ABC Transporter (ABCB1), ABCB1 (gene 5243)
The assay can be described thus: LTEA_HepaRG_ABCB1: Life Technologies and Expression Analysis (LTEA) Assay for ABC Transporter (ABCB1) using HepaRG (AID 2283460). In a few lines:
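Human liver HepaRG line treated 48 h with up to 100 uM compound (eight half-log points, 0.5% DMSO); ABCB1 mRNA change fitted bidirectionally against DMSO controls.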

Read-out in assay [2]: growth arrest and DNA damage 45 (GADD45B), GADD45B (gene 4616)
The assay can be described thus: LTEA_HepaRG_GADD45B: Life Technologies and Expression Analysis (LTEA) Assay for growth arrest and DNA damage 45 (GADD45B) using HepaRG (AID 2283461). In a few lines:
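Transcript level quantified by Fluidigm TaqMan qRT-PCR with three housekeeping genes for normalization, analyzed for up- or down-regulation against 0.5% DMSO. HepaRG cultures dosed 48 h at eight half-log concentrations up to 100 uM, duplicates.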

Read-out in assay [3]: ABC Transporter (ABCC3), ABCC3 (gene 8714)
The assay can be described thus: LTEA_HepaRG_ABCC3: Life Technologies and Expression Analysis (LTEA) Assay for ABC Transporter (ABCC3) using HepaRG (AID 2283462). In short, it runs like this: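 Transcript level by TaqMan qRT-PCR, normalised to three housekeeping genes, fitted in both directions relative to vehicle. Chemicals tested in duplicate at eight half-log concentrations up to 100 uM for 48 h on HepaRG cells (0.5% DMSO).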

Read-out in assay [4]: ABC Transporter (ABCC2), ABCC2 (gene 1244)
Briefly: LTEA_HepaRG_ABCC2: Life Technologies and Expression Analysis (LTEA) Assay for ABC Transporter (ABCC2) using HepaRG (AID 2283464). In short, it runs like this:
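Endpoint is ABCC2 transcript level from qRT-PCR, normalized to three housekeeping genes and fitted bidirectionally relative to DMSO. Human HepaRG cells received test chemical for 48 h at up to 100 uM (8 points, half-log steps, 0.5% DMSO), duplicate wells.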

Read-out in assay [5]: Broad substrate specificity ATP-binding cassette transporter ABCG2 (Homo sapiens) (UniProt Q9UNQ0)
Briefly: LTEA_HepaRG_ABCG2: Life Technologies and Expression Analysis (LTEA) Assay for ABC Transporter (ABCG2) using HepaRG (AID 2283465). In a few lines:
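Gene expression of ABCG2 in HepaRG liver cells is quantified by qRT-PCR following 48 h exposure across an eight-point series topping at 100 uM. Values come from bidirectional fitting relative to DMSO vehicle.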

Read-out in assay [6]: ATP-citrate lyase (ACLY), ACLY (gene 47)
The assay can be described thus: LTEA_HepaRG_ACLY: Life Technologies and Expression Analysis (LTEA) Assay for ATP-citrate lyase (ACLY) using HepaRG (AID 2283466). In short, it runs like this: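 ACLY expression changes in human HepaRG liver cells are quantified by qRT-PCR after 48 h exposure to test chemicals (maximum 100 uM, half-log steps). Values are fitted in both directions relative to 0.5% DMSO vehicle.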

Read-out in assay [7]: Peroxisomal acyl-coenzyme A oxidase 1 (ACOX1) gene, ACOX1 (gene 51)
The assay can be described thus: LTEA_HepaRG_ACOX1: Life Technologies and Expression Analysis (LTEA) Assay for Peroxisomal acyl-coenzyme A oxidase 1 (ACOX1) gene using HepaRG (AID 2283467). In a few lines: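 Human HepaRG hepatic cultures, 48 h treatment with test chemicals up to 100 uM. ACOX1 expression read by qRT-PCR relative to 0.5% DMSO vehicle.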

Read-out in assay [8]: Alkaline Phosphatase, Placental (ALPP) gene, ALPP (gene 250)
Briefly: LTEA_HepaRG_ALPP: Life Technologies and Expression Analysis (LTEA) Assay for Alkaline Phosphatase, Placental (ALPP) gene using HepaRG (AID 2283468).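 For AC50: differentiated human HepaRG liver cells in serum-free induction medium.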 In a few lines:
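ALPP transcript level, measured by qRT-PCR and normalized to three housekeeping genes (ACTB, GAPDH, POLR2A), after 48 h dosing of differentiated HepaRG in serum-free induction medium. Top concentration 100 uM with half-log dilutions (8 points, 0.5% DMSO, duplicates); bidirectional fitting relative to DMSO.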

Read-out in assay [9]: Bcl-2 (BAD) gene, BAD (gene 572)
Briefly: LTEA_HepaRG_BAD: Life Technologies and Expression Analysis (LTEA) Assay for Bcl-2 (BAD) gene using HepaRG (AID 2283469). In short, it runs like this: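 Activity values reflect up- or down-regulation of BAD mRNA in human HepaRG hepatic cells treated 48 h in serum-free medium, with eight-point half-log dosing capped at 100 uM and 0.5% DMSO vehicle.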

Read-out in assay [10]: Bcl-2 (BAX) gene, BAX (gene 581)
The assay can be described thus: LTEA_HepaRG_BAX: Life Technologies and Expression Analysis (LTEA) Assay for Bcl-2 (BAX) gene using HepaRG (AID 2283470). In a few lines: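 Gene expression measured by Fluidigm qRT-PCR with three housekeeping genes for normalisation. HepaRG cells, plated 48 h beforehand, treated 48 h at up to 100 uM (8-point, half-log) in 0.5% DMSO. Bidirectional fitting versus DMSO.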

Read-out in assay [11]: adenosine kinase (ADK) gene, ADK (gene 132)
Briefly: LTEA_HepaRG_ADK: Life Technologies and Expression Analysis (LTEA) Assay for adenosine kinase (ADK) gene using HepaRG (AID 2283471). In short, it runs like this:
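ADK expression quantified by qRT-PCR, normalised to three housekeeping genes, after 48 h exposure of HepaRG cells to eight concentrations (top 100 uM, half-log steps, duplicate, 0.5% DMSO). Up- or down-regulation fitted relative to vehicle.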

Read-out in assay [12]: Alpha-fetoprotein (AFP) gene, AFP (gene 174)
Briefly: LTEA_HepaRG_AFP: Life Technologies and Expression Analysis (LTEA) Assay for Alpha-fetoprotein (AFP) gene using HepaRG (AID 2283472). In a few lines: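 AFP transcript measured by TaqMan qRT-PCR with three housekeeping genes for normalization, after 48 h chemical treatment of HepaRG cells (top 100 uM, half-log steps, 0.5% DMSO). Gain or loss fitted against vehicle.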

Read-out in another assay: BCL2L11 (gene 10018)
The assay can be described thus: LTEA_HepaRG_BCL2L11: Life Technologies and Expression Analysis (LTEA) Assay for Bcl-2 (BCL2L11) gene using HepaRG (AID 2283473). In short, it runs like this: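 BCL2L11 transcript levels are measured by Fluidigm qRT-PCR, normalized to three housekeeping genes. HepaRG cultures were plated 48 h, then treated 48 h with test chemical (top 100 uM, half-log, 0.5% DMSO vehicle); curves were fitted bidirectionally against DMSO.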

Read-out in assay [13]: Apolipoprotein A-V (APOA5) gene, APOA5 (gene 116519)
Briefly: LTEA_HepaRG_APOA5: Life Technologies and Expression Analysis (LTEA) Assay for Apolipoprotein A-V (APOA5) gene using HepaRG (AID 2283474). In a few lines: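 APOA5 transcript levels were quantified by qRT-PCR, normalized to three housekeeping genes, after 48 h chemical treatment of HepaRG cells (8 points, 100 uM maximum, half-log steps, 0.5% DMSO). Curves fitted in both directions against vehicle.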

Read-out in assay [14]: Apoptosis regulator Bcl-2 (Homo sapiens) (UniProt P10415)
Briefly: LTEA_HepaRG_BCL2: Life Technologies and Expression Analysis (LTEA) Assay for Bcl-2 gene using HepaRG (AID 2283475). In a few lines:
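qRT-PCR of BCL2 transcript, normalized to three housekeeping genes (ACTB, GAPDH, POLR2A), after 48 h chemical exposure of HepaRG cells; concentrations top 100 uM with half-log dilutions, 0.5% DMSO vehicle, duplicates; changes up or down fitted relative to vehicle.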

Read-out in assay [15]: Bcl-2 (BID) gene, BID (gene 637)
Briefly: LTEA_HepaRG_BID: Life Technologies and Expression Analysis (LTEA) Assay for Bcl-2 (BID) gene using HepaRG (AID 2283476). In short, it runs like this: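 Duplicate 48 h treatments of HepaRG cells in serum-free induction medium spanned 100 uM downward in half-log steps, 0.5% DMSO. Transcript change quantified by qRT-PCR against three housekeeping genes, fitted up or down versus DMSO.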

Read-out in a further assay: Caspase-3 (Homo sapiens) (UniProt P42574)
Briefly: LTEA_HepaRG_CASP3: Life Technologies and Expression Analysis (LTEA) Assay for cysteine-aspartic acid protease (CASP3) using HepaRG (AID 2283477). In short, it runs like this:
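Expression of CASP3 was quantified by TaqMan qRT-PCR against three housekeeping genes (ACTB, GAPDH, POLR2A), bidirectionally versus 0.5% DMSO. HepaRG cultures received compounds in duplicate, top 100 uM with half-log steps, for 48 h in serum-free induction medium.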

Read-out in assay [16]: Cytochrome P450 (CYP24A1), CYP24A1 (gene 1591)
The assay can be described thus: LTEA_HepaRG_CYP24A1: Life Technologies and Expression Analysis (LTEA) Assay for Cytochrome P450 (CYP24A1) using HepaRG (AID 2283478). In short, it runs like this: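 mRNA of CYP24A1 quantified by TaqMan qRT-PCR (ACTB/GAPDH/POLR2A normalization) after 48 h chemical exposure of HepaRG cells, top concentration 100 uM, half-log steps, 0.5% DMSO vehicle, duplicates. Curves fitted bidirectionally against DMSO baseline.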

Read-out in assay [17]: Cytochrome P450 (CYP1A2), CYP1A2 (gene 1544)
Briefly: LTEA_HepaRG_CYP1A2: Life Technologies and Expression Analysis (LTEA) Assay for Cytochrome P450 (CYP1A2) using HepaRG (AID 2283479). In a few lines:
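CYP1A2 transcript measured by TaqMan qRT-PCR against three housekeeping genes after 48-hour chemical exposure of HepaRG cells. Eight-point half-log series topping at 100 uM in 0.5% DMSO, duplicates; gain or loss fitted relative to vehicle.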

Read-out in assay [18]: ABC Transporter (ABCB11), ABCB11 (gene 8647)
The assay can be described thus: LTEA_HepaRG_ABCB11: Life Technologies and Expression Analysis (LTEA) Assay for ABC Transporter (ABCB11) using HepaRG (AID 2283463). In a few lines: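 Using HepaRG cultures held in 0.5% DMSO, chemicals were tested at half-log dilutions from 100 uM for 48 h. Induction or suppression of ABCB11 mRNA, normalized to ACTB, GAPDH and POLR2A, was fitted bidirectionally against vehicle.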

Activity calls are given as the source filed them. Rule for the calls: active = hit-call score of the fitted dose curve at least 0.9, where 1 is the maximum; inactive = score below 0.9.

Caspase-3 (Homo sapiens), sequence (P42574 whole entry, looked up): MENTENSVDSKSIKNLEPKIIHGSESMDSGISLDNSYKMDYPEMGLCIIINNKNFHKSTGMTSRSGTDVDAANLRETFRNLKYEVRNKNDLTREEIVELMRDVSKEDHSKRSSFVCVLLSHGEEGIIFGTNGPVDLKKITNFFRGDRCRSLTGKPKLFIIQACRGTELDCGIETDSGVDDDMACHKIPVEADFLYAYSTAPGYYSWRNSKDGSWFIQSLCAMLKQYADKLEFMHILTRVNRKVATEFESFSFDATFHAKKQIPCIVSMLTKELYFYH
Broad substrate specificity ATP-binding cassette transporter ABCG2 (Homo sapiens), sequence (Q9UNQ0 whole entry, looked up): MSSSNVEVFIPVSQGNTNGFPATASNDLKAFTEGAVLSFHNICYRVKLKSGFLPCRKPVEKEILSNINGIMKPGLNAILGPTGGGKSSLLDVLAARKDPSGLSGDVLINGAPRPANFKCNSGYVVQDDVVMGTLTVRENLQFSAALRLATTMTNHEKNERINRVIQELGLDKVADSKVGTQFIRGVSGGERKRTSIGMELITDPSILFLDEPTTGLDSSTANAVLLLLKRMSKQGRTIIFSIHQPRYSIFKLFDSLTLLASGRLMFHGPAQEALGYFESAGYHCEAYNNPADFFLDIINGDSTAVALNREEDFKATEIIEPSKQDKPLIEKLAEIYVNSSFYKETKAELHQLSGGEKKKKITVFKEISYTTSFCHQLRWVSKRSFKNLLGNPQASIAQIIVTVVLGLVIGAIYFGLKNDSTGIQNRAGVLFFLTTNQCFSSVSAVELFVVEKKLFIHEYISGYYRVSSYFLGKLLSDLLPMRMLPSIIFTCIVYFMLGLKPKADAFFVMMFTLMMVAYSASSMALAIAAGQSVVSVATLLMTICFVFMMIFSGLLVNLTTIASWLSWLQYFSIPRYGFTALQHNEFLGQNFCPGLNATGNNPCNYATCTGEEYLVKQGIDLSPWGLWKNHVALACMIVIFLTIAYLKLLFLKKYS
Apoptosis regulator Bcl-2 (Homo sapiens), sequence (P10415 whole entry, looked up): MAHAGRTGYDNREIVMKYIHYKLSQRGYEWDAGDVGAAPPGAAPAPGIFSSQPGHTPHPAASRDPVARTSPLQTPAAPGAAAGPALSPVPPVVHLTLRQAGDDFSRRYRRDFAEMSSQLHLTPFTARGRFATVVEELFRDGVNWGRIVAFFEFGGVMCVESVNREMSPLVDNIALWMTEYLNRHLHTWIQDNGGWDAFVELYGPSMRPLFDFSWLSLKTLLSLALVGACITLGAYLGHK

With `CCOP(=S)(OCC)SCSCC`, the compound was called inactive in assay [1], in assay [2], in assay [3], in assay [4], in assay [5] and in [6]. Further, the compound was called inactive in [7], in assay [8], in assay [9], in assay [10], in assay [11] and in [12]. Further, the outcome (with BCL2L11 (gene 10018); in [13]; in assay [14]; in [15]; with Caspase-3 (Homo sapiens); in [16]) was inactive. Besides, in [17], the compound was called inactive.
For `CCOC(=O)c1ccccc1C(=O)OCC`, the call in assay [1], in [2], in assay [3], in assay [4], in assay [5] and in assay [6] was inactive. Moreover, the result in [7], in assay [8], in [9], in assay [10], in [11] and in assay [12] was inactive. The result (in the assay with BCL2L11 (gene 10018); in assay [13]; in assay [14]; in assay [15]; with Caspase-3 (Homo sapiens); in assay [16]) was inactive. Also, the half-maximal activity concentration (AC50) in [17] is 83000 nM (active).
`ClC(Cl)c1ccccc1`: the result in assay [1], in assay [2], in assay [3], in assay [4], in assay [5] and in [6] was inactive. Further, the result in [7], in [8], in assay [9], in assay [10], in [11] and in assay [12] was inactive. The compound was classed as inactive (in the assay with BCL2L11 (gene 10018); in assay [13]; in [14]; in [15]; with Caspase-3 (Homo sapiens); in assay [16]). The outcome in assay [17] was inactive.
In the case of `c1nc[nH]n1`, the call in [1], in assay [2], in assay [3], in [4], in assay [5] and in assay [6] was inactive. Moreover, the compound was classed as inactive (in assay [7]; in assay [10]; in assay [11]; in assay [12]; with BCL2L11 (gene 10018); in [14]). Also, the call with Caspase-3 (Homo sapiens) was inactive. The concentration at half-maximal activity (AC50) in [8] was 109 nM (active); in [9], 105 nM (active); in assay [13], 112 nM (active); in assay [15], 89.7 nM (active); in assay [16] it was 185 nM (active); in assay [17], 109 nM (active).
Regarding `c1ccc2c(c1)Nc1ccccc1S2`, the outcome in assay [1], in assay [3], in [18], in [4], in assay [5] and in assay [6] was inactive. Moreover, the result in assay [7], in [8], in assay [9], in assay [10], in assay [11] and in assay [12] was inactive. Besides, the call (in the assay with BCL2L11 (gene 10018); in assay [13]; in [14]; in assay [15]; with Caspase-3 (Homo sapiens); in [16]) was inactive. Also, the AC50 in [2] is 85300 nM (active); in assay [17] it was 82800 nM (active).

Usually AC50 stands for the concentration at which the activity in the assay is half-maximal.

Values taken from PubChem BioAssay (EPA / NIEHS).
